PubChem BioAssay AID1906 (The Scripps Research Institute Molecular Screening Center, 2009)
The campaign covered roughly 300,000 compounds. About 1,500 (0.5%) were called active.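 Rule for the calls: active = inhibition above the mean of all tested compounds plus 3 SD, set per screening campaign (cut at about 17% in these data); inactive = the rest.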 Only a selection was taken, and actives are over-represented in it overall.

These molecules were tested on cathepsin L1 (Fasciola hepatica) (assay: CTSL1 protease inhibition, fluke enzyme – biochemical, QFRET, fluorogenic peptide substrate, counter-screen for PFM18AAP inhibitor project, primary screen (AID 1906;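 note: 0% = plate median of test compound wells and 100% = 1 µM Z-Phe-Ala-diazomethylketone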)). Conditions: recombinant F. hepatica cathepsin L1, Z-Leu-Arg-MCA fluorescence; at 5.96 µM; active compounds read high.
In the case of COc1ccc(S(=O)(=O)N2CCOC2CNC(=O)C(=O)NCc2ccncc2)cc1C (centres undefined), the inhibition is reported as -2.32% (inactive).
With Cc1cc(C)c(C#N)c(SCC(=O)Nc2ccccc2)n1 the inhibition was 39.5% (active).
For CCOc1cc(N2CCOCC2)c(OCC)cc1NC(=O)COc1cccc2cccnc12, the inhibition was -0.24% (inactive).
Cn1cccc1/C=C1\SC(=S)N(NC(=O)c2ccc(Cl)cc2)C1=O was tested, and the inhibition was 1.38% (inactive).
With C[C@H](NC(=O)OC(C)(C)C)c1nnc(SCC(=O)Nc2ccc(Br)cc2)o1 the inhibition was 9.5% (inactive).
In the case of O=C(CSc1nc2ccccc2o1)N/N=C/c1ccccc1C(=O)O, the inhibition is reported as -1.26% (inactive).
O=C(NNc1ccccn1)c1ccc(Cl)nc1 was tested, and the inhibition was 1.75% (inactive).
In the case of Cc1ccc2sc(N(CCN(C)C)C(=O)/C=C/c3cccs3)nc2c1C, the inhibition is reported as 0.9% (inactive).
For O=C(Cc1c(Cl)cccc1Cl)NC1CC1, the inhibition was 4.27% (inactive).
With Cc1cccc(-n2c(C)cc(/C=N\NC(=O)c3cccs3)c2C)c1 the inhibition was -1.99% (inactive).
Cc1ccc2oc(=O)c3cnn(CC(=O)N(Cc4ccco4)C4CCCCC4)c3c2c1 was tested, and the inhibition was 42.9% (active).
For CCCCCCCNC(=O)C1(CC2CC(c3cccc(Br)c3)=NO2)CCN(C(=O)c2cc(OCC)c(OCC)c(OCC)c2)CC1 (centres undefined), the inhibition was 30% (active).
In the case of COC(C/C=C/C(=O)[C@@H](C)OCc1ccccc1)OC, the inhibition is reported as -1.49% (inactive).
For O=C(O)CC(c1ccccc1F)N1Cc2ccccc2C1=O (centres undefined), the inhibition was 0.38% (inactive).
Cc1cccc(-n2c(SCC(=O)Nc3cccc(S(=O)(=O)NC4=NCCCCC4)c3)nc3ccccc3c2=O)c1C was tested, and the inhibition was 0.48% (inactive).
CCOc1cc(NC(=O)CCl)c(OCC)cc1NC(C)=O was tested, and the inhibition was 83.7% (active).
[2H]C(CCOS(N)(=O)=O)c1ccccc1 (centres undefined) was tested, and the inhibition was 1.8% (inactive).
COCCCN(C(=S)Nc1c(C)cc(C)cc1C)C(C)c1ccncc1 (centres undefined) was tested, and the inhibition was -2.52% (inactive).
CCCC(=O)Nc1cc(OCC)c(NC(=O)NC2CCCCC2)cc1OCC was tested, and the inhibition was -3.59% (inactive).
In the case of COC(=O)C(C)N(C#N)c1nc(C)nc(C)n1 (centres undefined), the inhibition is reported as 1.79% (inactive).
For COC(=O)Cn1cnc2scc(-c3ccc(C)c(C)c3)c2c1=O, the inhibition was 24.9% (active).
With O=C(CN1CCN(S(=O)(=O)c2ccc(F)cc2)CC1)NC1CC1 the inhibition was 0.44% (inactive).
In the case of CCCCCNC(=O)C1c2ccccc2Oc2ccccc21, the inhibition is reported as -9% (inactive).
With COc1cccc(N(C(=O)C2COc3ccccc3O2)C(C(=O)NC2CCCCC2)c2ccc(O)cc2)c1 (centres undefined) the inhibition was 4.68% (inactive).
For O=C1CC2(CCN(C(=O)COc3ccc(F)cc3)CC2)Oc2ccccc21, the inhibition was -0.88% (inactive).
For COc1cc(C(=O)N2CCN(C3CCC(C)CC3)CC2)cc(OC)c1OC (centres undefined), the inhibition was 1.26% (inactive).
Cn1cc(S(=O)(=O)Nc2ccc(Cl)cc2Cl)c(=O)n(C)c1=O was tested, and the inhibition was -0.98% (inactive).
With Cc1ccc(N(C(=O)c2snc(C(N)=O)c2N)C(C(=O)NCC2CCCO2)c2c[nH]c3ccccc23)cc1 (centres undefined) the inhibition was -0.55% (inactive).
For N#Cc1ccccc1NC(=O)c1cccc(COc2ccc(Cl)cc2Cl)c1, the inhibition was 2.17% (inactive).
For COc1cc(OC)c(C2=NOC(C(=O)Nc3c(C)n(C)n(-c4ccccc4)c3=O)C2)cc1Cl (centres undefined), the inhibition was 4.46% (inactive).
For O=C(Cc1ccccc1)Nc1cccc(NC(=O)c2ccccc2)c1, the inhibition was -2.42% (inactive).
With CCOC(=O)NN1C(=O)c2ccccc2NC1c1cccc(O)c1 (centres undefined) the inhibition was 7.1% (inactive).
Cc1cc(C(=O)OC(C)C(=O)NC2CCCCC2C)c(C)o1 (centres undefined) was tested, and the inhibition was 1.05% (inactive).
CCCNC(=O)C(=O)Nc1cc2c3c(c1)CCC(=O)N3CCC2 was tested, and the inhibition was 57.1% (active).
For CCc1ccccc1NC(=O)CSc1nnc(-c2ccncc2)o1, the inhibition was -3.59% (inactive).
With CC(=O)N1C(=O)/C(=C2\SC(=S)N(NC(=O)c3ccc(O)cc3)C2=O)c2ccccc21 the inhibition was 20.6% (active).
COc1cccc2sc(N(CCCN(C)C)C(=O)CCS(=O)(=O)c3ccccc3)nc12 was tested, and the inhibition was 52.7% (active).
CC(N)C12CC3CC(CC(O)(C3)C1)C2 (centres undefined) was tested, and the inhibition was -3.06% (inactive).
CCN(Cc1ccccc1)C(=O)Cc1ccc(OC)c(S(=O)(=O)N2CCOCC2)c1 was tested, and the inhibition was -0.92% (inactive).
With CC(N=Cc1nc(-c2ccccc2)oc1O)c1ccccc1 (centres undefined) the inhibition was 1.73% (inactive).
With O=C(CSc1nc2ccccc2[nH]1)Nc1nc(-c2ccccc2)c(-c2ccccc2)o1 the inhibition was 17.5% (active).
In the case of COc1ccc(NC(=O)NCCN2CCN(c3ccc(C)cc3)CC2)c(Cl)c1, the inhibition is reported as 2.74% (inactive).
With O=C1CCCCC1Sc1ccc(Cl)cc1[N+](=O)[O-] (centres undefined) the inhibition was -1.08% (inactive).
With CC(C)C[C@H](NC(=O)[C@@H]1O[C@H]1C(=O)O)C(=O)NCCCCN=C(N)N the inhibition was 112% (active).
For CC1(C)NC(=O)N(CCCCSc2ccc(Cl)cc2)C1=O, the inhibition was 3.34% (inactive).
With CCOC(=O)NC(=O)CSc1nnc(SCCC(=O)O)s1 the inhibition was -3.27% (inactive).
For CCn1cc(C(=O)N2CCN(C3CCCCC3)CC2)c2cc(OC)c(OC)cc2c1=O, the inhibition was 20.3% (active).
O=C(CSC1CC(=O)N(CCc2ccccc2)C1=O)Nc1ccc(Cl)cc1 (centres undefined) was tested, and the inhibition was -0.89% (inactive).
For COc1cc2ccccc2cc1C(=O)N(CCN(C)C)c1nc2c(F)cccc2s1, the inhibition was 3.44% (inactive).
In the case of CCOC(=O)c1ccc(-c2ccc(C(=O)Nc3cccnc3)o2)cc1, the inhibition is reported as 19% (active).
Cc1ccc(C(C)C)c(OCCSc2nc3ccccc3n2CC(=O)O)c1 was tested, and the inhibition was 2.31% (inactive).
In the case of Cc1cc(NC(=O)CCC(=O)N(c2cccc(F)c2)C(C(=O)NC2CCCC2)c2ccncc2)no1 (centres undefined), the inhibition is reported as -0.94% (inactive).
With Cc1c(C(=O)OC(C)C)sc(NC(=O)c2cccnc2)c1C#N the inhibition was 2.51% (inactive).
In the case of CC(OC(=O)CNC(=O)c1ccc(Cl)c([N+](=O)[O-])c1)C(=O)NCc1ccco1 (centres undefined), the inhibition is reported as -10.4% (inactive).
In the case of C#CCOCCOCCOCCNc1nc(N2CCN(C(=O)C([C@@H](C)CC)n3cc(C(N)COC(=O)C(F)(F)F)nn3)CC2)nc(N2CCN(C(=O)[C@H](Cc3ccc(O)cc3)n3cc(C(N)[C@H](C)CC)nn3)CC2)n1 (some centres undefined), the inhibition is reported as -2.06% (inactive).
Cc1ccc(S(=O)(=O)CC(=O)Nc2sc(C)c(C)c2C(N)=O)cc1 was tested, and the inhibition was 17.8% (active).
COc1ccc(CNC(=O)C(Cc2ccccc2)n2cccc2)cc1 (centres undefined) was tested, and the inhibition was 2.08% (inactive).
With CN(C)C(CNC(=O)c1cccc(C#N)c1)c1ccco1 (centres undefined) the inhibition was 22.2% (active).
In the case of CCOc1cc(C2/C(=C(/O)c3ccc(S(=O)(=O)N4CCCCC4)cc3)C(=O)C(=O)N2CCOC)ccc1O (centres undefined), the inhibition is reported as 2.14% (inactive).
For O=C(NCc1cccc(Cl)c1)C1CCN(c2nnc(N3CCCC3=O)s2)CC1, the inhibition was -5.47% (inactive).
In the case of COc1ccc(C(C)NC(=O)C23CC4CC(CC(C4)C2)C3)cc1 (centres undefined), the inhibition is reported as -3.76% (inactive).
With COc1ccc(/C=N/NC(=O)C(C)N(c2ccc(OC)cc2)S(C)(=O)=O)cc1 (centres undefined) the inhibition was -4.5% (inactive).
In the case of Cc1cccc(-n2c(C)cc(/C=N/NC(N)=S)c2C)c1, the inhibition is reported as 35.5% (active).
Cc1cc(C)cc(OCc2nnc(SCC(=O)Nc3ccccc3)o2)c1 was tested, and the inhibition was 2.58% (inactive).
With Cc1ccc(NC(=S)N(Cc2ccco2)C(C)c2cccs2)cc1 (centres undefined) the inhibition was 22.4% (active).
For Cc1ccc(NC(=O)CSc2nnc(COc3ccccc3C)o2)cc1, the inhibition was 2.58% (inactive).
With Cc1ccccc1NC(=O)c1ccc(COc2ccc3c(C)cc(=O)oc3c2)cc1 the inhibition was 1.96% (inactive).
In the case of Cc1ccc(NC(=O)Nc2cccnc2)cc1, the inhibition is reported as -1.42% (inactive).
In the case of COC(=O)Nc1ccc(S(=O)(=O)Nc2cc(OC)nc(OC)n2)cc1, the inhibition is reported as 2.38% (inactive).
In the case of O=C(NCc1ccco1)c1nc(-c2ccccc2)n(-c2ccccc2)n1, the inhibition is reported as -1.81% (inactive).
With O=C(O)CSCC(=O)Nc1cccc(C(F)(F)F)c1 the inhibition was 16.9% (active).
In the case of COc1ccc(CNC(=O)COC(=O)/C=C/c2ccc(S(=O)(=O)N3CCOCC3)cc2)cc1, the inhibition is reported as 0.44% (inactive).
In the case of COC(=O)C1(CCSC)NC(c2ccc(OC)cc2OC)C2C(=O)N(c3cccc(C(C)=O)c3)C(=O)C21 (centres undefined), the inhibition is reported as -14.2% (inactive).
For COc1ccc(/C=C/CN2CCN(Cc3ccc(C)cc3)C(CCO)C2)cc1 (centres undefined), the inhibition was 7.06% (inactive).
CCOCCCNc1c(CC)c(C)c(C#N)c2nc3ccccc3n12 was tested, and the inhibition was 2.01% (inactive).
With COc1ccccc1CNC(=O)[C@@H]1CCCN1C(=O)[C@@H]1Cc2ccccc2CN1C(=O)OC(C)(C)C the inhibition was 7.62% (inactive).
With CC1(C)CC(=O)C/C(=N\NC(=O)c2cccs2)C1 the inhibition was -1.64% (inactive).
C=CCSc1nnc2c(n1)-c1cccc3cccc-2c13 was tested, and the inhibition was 4.82% (inactive).
OCCNc1nc(Nc2ccc(Cl)c(Cl)c2)nc2ccccc12 was tested, and the inhibition was 2.53% (inactive).
For COc1ccc(Cl)cc1NC(=O)COC(=O)C(CC(C)C)N1C(=O)C2CC=CCC2C1=O (centres undefined), the inhibition was 39.5% (active).
Cc1cccc2nc(CNc3ccc(F)cc3)cn12 was tested, and the inhibition was -0.43% (inactive).
In the case of Cc1ccc(S(=O)(=O)CC(=O)Nc2nnc(C)s2)cc1, the inhibition is reported as -3.43% (inactive).
With CCOC(=O)Nc1sc(C(=O)N(C)C)c(C)c1C(=O)OCC the inhibition was 3.33% (inactive).
COc1ccc(OC)c(NC(=O)c2cccc(S(=O)(=O)N3CCN(C(C)=O)CC3)c2)c1 was tested, and the inhibition was -1.16% (inactive).
With CCOC(=O)/C(=N\Nc1ccccc1Cl)N(C)C1CCS(=O)(=O)C1 (centres undefined) the inhibition was -2.25% (inactive).
O=C(Nc1nnc(SCc2c(Cl)cccc2Cl)s1)C1CCCO1 (centres undefined) was tested, and the inhibition was 4.51% (inactive).
In the case of Cc1cc(=O)[nH]c(S)c1C#N, the inhibition is reported as 3.28% (inactive).
In the case of COc1ccc(CCNC(=O)CN2C(=O)CCSc3ccccc32)c(OC)c1, the inhibition is reported as -0.1% (inactive).
With COc1ccccc1C(=O)Nc1ccc(OCc2nnc3c4ccccc4c(C)nn23)cc1 the inhibition was -0.1% (inactive).
Cc1ccc(C)c(Cn2nnc3c(=O)[nH]c(C(=O)Nc4ccc(F)cc4)nc32)c1 was tested, and the inhibition was 0.39% (inactive).
With COc1ccc(Cl)cc1C(=O)NCC#N the inhibition was 21% (active).
With COc1ccc(CCNC(=O)Cc2ccc(C)cc2)cc1OC the inhibition was 2.87% (inactive).
In the case of CCOc1cc(N2CCOCC2)c(OCC)cc1NC(=O)c1ccc(C)s1, the inhibition is reported as -0.83% (inactive).
Cc1onc(-c2ccccc2)c1C(=O)NNC(=S)NC(=O)c1ccc(F)cc1 was tested, and the inhibition was 6.16% (inactive).
